High-throughput results: PubChem BioAssay, several laboratories
BaF3 tox: counter-screen for JAK2V617F inhibitors: parental Ba/F3 viability inhibitors. CellTiter-Glo ATP luminescence. inhibition, % at 5.6 µM. AID 1486. 1.1% of 220,000 active;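 active means inhibition above a per-campaign cutoff, the mean inhibition of all tested compounds plus 3 SD, cut at about 27% in these data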
APP transl inh: APP translation inhibition | 0.82% of 190,000 active | SH-SY5Y APP 5'UTR-luciferase reporter, luminescence | inhibition, % at 2 µM;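 active means inhibition above a set limit, derived from the sample mean plus 3 SD, cut at about 45% in these data; inconclusive means one replicate passes the limit while the other fails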
Ba/F3 V617F tox: loss of viability in JAK2V617F-driven Ba/F3 cells; inhibition, % at 5.6 µM; 1.1% of 220,000 active; Ba/F3 EpoR-JAK2V617F viability, ATP luminescence;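 active means inhibition above the campaign mean plus 3 SD over all tested compounds, cut at about 24% in these data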;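 further: cytokine-independent growth of Ba/F3 cells driven by EpoR plus mutant JAK2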
aSyn UTR inh: 5' untranslated region of α-synuclein, MLPCN primary screen; alpha-synuclein 5'UTR reporter, inhibitor activity; inhibition, % (tested at 7.5 µM); 0.82% of 300,000 active; in the data active means inhibition above about 60%; inconclusive means no clear call, values can overlap the other calls;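 further: H4 neuroglioblastoma cells stably carrying SNCA 5'UTR luciferase fusion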
IEC-6 cytotox: kills IEC-6 intestinal cells in KLF5 counter-screen | inhibition, % at 5 µM | IEC-6 cytotoxicity, luminescence viability | AID 1825 | 0.78% of 290,000 active; in the data active means inhibition above about 22%
KLF5 inh: kruppel-like factor 5 inhibition; inhibition, % at 5 µM; AID 1700; 0.23% of 290,000 active; DLD-1 KLF5 promoter-luciferase reporter, luminescence;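 active means inhibition above a per-plate limit of that plate's mean compound inhibition plus 3 SD, cut at about 60% in these data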;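 further: higher means less KLF5 promoter-driven luciferase light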
Of the large screens only hits and unclear results are named; the others gave an inactive call. Only some compounds are listed: those with a hit (about 2.2% of all), similar ones and a draw of the others.

CC1=CC(C)(C)Nc2ccc(OC(=O)CN3C(=O)CCC3=O)cc21	none
Cc1ccc(N2C(=O)Nc3ccc(Br)cc3C2(O)C(=O)NCCN(C)C)cc1C (configuration not stated)	none (no result: BaF3 tox, APP transl inh, Ba/F3 V617F tox)
CSc1nc(N)c(C(=O)Nc2ccc([N+](=O)[O-])cc2)s1	none (no result: APP transl inh)
COc1ccc(-c2cc3nc[nH]c(=O)c3s2)cc1	none
Cc1nc2ccccc2c(=O)n1/N=C/c1cccs1	APP transl inh 53
O=C1CC(c2cccc(Br)c2)c2cc3c(cc2N1)CCC3 (configuration not stated)	BaF3 tox 62, APP transl inh 54, Ba/F3 V617F tox 46
CS(=O)(=O)N(CC(=O)N1CCc2ccccc2C1)c1ccc2c(c1)OCO2	BaF3 tox 93
CC(/C=C1\SC(=O)N(CCCC(=O)O)C1=O)=C\c1ccccc1	APP transl inh 78.5, aSyn UTR inh 102.5
CC(C)c1ccc(S(=O)(=O)/N=C2/C=C(Sc3ncn[nH]3)C(=O)c3ccccc32)cc1	BaF3 tox 73.6, Ba/F3 V617F tox 53.6, IEC-6 cytotox 38.7 (no result: aSyn UTR inh)
CCn1c(C)[n+](CC)c2ccc(C(=O)N(C)c3ccccc3)cc21	none
O=C(Cc1ccc(-c2ccccc2)cc1)NCc1ccccc1	BaF3 tox 81, APP transl inh 93, Ba/F3 V617F tox 81, aSyn UTR inh 104, IEC-6 cytotox 78
Cc1cccc(C)c1OCc1nnc(SCC(=O)Nc2ccc(N3CCOCC3)cc2)o1	none (no result: BaF3 tox, APP transl inh, Ba/F3 V617F tox)
CCCc1nc2n[nH]c(N)c2c2c1CCC2	none
CC1SCC(NC(=O)c2ccc(Cl)cc2)CS1 (configuration not stated)	BaF3 tox 45.6 (no result: APP transl inh)
CCSc1nnc(NC(=O)c2cccc(OCc3c(C)noc3C)c2)s1	none
Cc1ccc(N/C(N)=N/c2nc3c(c(=O)[nH]2)CCCC3)c(C)c1	none
COC(=O)c1ccc2c(c1)C(C)(C)C(/C=C/c1ccccc1O)=[N+]2C	aSyn UTR inh 118
O=C(NN=C1CCCCCC1)c1ccncc1	none (no result: BaF3 tox, APP transl inh, Ba/F3 V617F tox, aSyn UTR inh)
Cc1nn2c(NCc3ccccn3)cc(C(C)C)nc2c1-c1ccccc1	none (no result: APP transl inh)
Cc1cnc(NC(=O)Nc2ccc(Cl)cc2)s1	BaF3 tox 72.2, Ba/F3 V617F tox 91.8, IEC-6 cytotox 28.6
COc1ccc(C(=O)N=C2SC3CS(=O)(=O)CC3N2Cc2ccc(F)cc2)cc1 (configuration not stated)	none (no result: BaF3 tox, APP transl inh, Ba/F3 V617F tox)
COc1ccc(N2C(=O)c3ccccc3NC2c2ccccc2O)cc1 (configuration not stated)	none (no result: BaF3 tox, APP transl inh, Ba/F3 V617F tox)
COC(=O)c1c(-c2ccc(C)cc2)csc1NC(=O)c1c(-c2ccccc2)noc1C	aSyn UTR inh 68
c1ccc2c(c1)OCC(CNc1ncnc3sccc13)O2 (configuration not stated)	BaF3 tox 61.8, Ba/F3 V617F tox 59.6
COc1ccc(OC)c(-c2csc(NC(=O)c3ccc(OCC4CCCO4)cc3)n2)c1 (configuration not stated)	BaF3 tox 30
O=c1c2ccccc2nc2n1C(CSc1ccccc1)CS2 (configuration not stated)	none
CC1CCC(CN2C(Nc3ccccc3)=NC[C@@H]2C)CC1 (some centres not stated)	none (no result: BaF3 tox, APP transl inh, Ba/F3 V617F tox)
O=C(N/N=C(\c1ccccc1)c1ccccn1)c1cccc([N+](=O)[O-])c1	BaF3 tox 91.2, APP transl inh 85.2, Ba/F3 V617F tox 99.0, aSyn UTR inh 99.0, IEC-6 cytotox 89.0, KLF5 inh 67.4
Nc1c(-c2ccccc2Cl)cnn1-c1cccc([N+](=O)[O-])c1	BaF3 tox 46.4
CCCCOc1ccc(C(=O)NNC(=S)NC(=O)CC)cc1	APP transl inh 56, aSyn UTR inh 85
CCc1nc2ccc(C(=O)NCc3ccco3)cc2nc1CC	none
O=C(CCC(=O)N1CCCC1)Nc1ccc(Cl)c(Cl)c1	none (no result: BaF3 tox, APP transl inh, Ba/F3 V617F tox)
CC(=O)N1CCc2c(sc(NC(=O)c3ccc(S(=O)(=O)N(C)C)cc3)c2C#N)C1	none
COc1ccc(NC(=O)c2cc(-c3ccccc3OC)on2)cc1	APP transl inh 74
CCOC(=O)c1cccc(NC(=O)/C=C/c2ccc3c(c2)OCO3)c1	aSyn UTR inh 106
COc1ccc(C(=O)N2CCOC2CNC(=O)C(=O)NCc2ccc(Cl)cc2)cc1 (configuration not stated)	BaF3 tox 62.6
O=C(CC1(O)C(=O)N(Cc2cccc3ccccc23)c2ccccc21)c1cccnc1 (configuration not stated)	BaF3 tox 54.3, APP transl inh 55.8, Ba/F3 V617F tox 68.1
COc1ccc(Br)cc1CNC(=O)C1CCN(C(=O)N(C)C)CC1	aSyn UTR inh 78
Cc1ccc(-c2c[n+]3c(n2-c2ccccc2)SCC3)cc1	BaF3 tox 64, Ba/F3 V617F tox 79 (no result: APP transl inh)
COc1ccc(OC)c(-c2csc(NC(=O)C3=COCCO3)n2)c1	none (no result: BaF3 tox, APP transl inh, Ba/F3 V617F tox, IEC-6 cytotox, KLF5 inh)
CCCOc1ccc(C(=O)NNC(=S)NC(C)=O)cc1	aSyn UTR inh 68
O=C(Nc1ccc(C(=O)N2CCCC2)cc1)c1ccc(F)cc1Cl	none (no result: BaF3 tox, APP transl inh, Ba/F3 V617F tox)
CCCCCCN1CC(O)=C(c2ccccc2)C1=N	none
Cc1ccc(C(OCC(O)CNCc2ccc(F)cc2)c2ccccc2)cc1 (configuration not stated)	none (no result: BaF3 tox, APP transl inh, Ba/F3 V617F tox)
O=C(CN(C(=O)C1CSC(=O)C1)c1ccc(F)cc1)NCc1ccc2c(c1)OCO2 (configuration not stated)	none (no result: BaF3 tox, APP transl inh, Ba/F3 V617F tox)
Cc1cc(C)c2cc(C#N)c(N3CCCN(C(=S)NCCCN(C)C)CC3)nc2c1	aSyn UTR inh 95.7 (no result: BaF3 tox, APP transl inh, Ba/F3 V617F tox)
CC(NS(=O)(=O)c1ccc2c(c1)C(=O)c1cc(S(=O)(=O)NC(C)C(=O)O)ccc1-2)C(=O)O (configuration not stated)	none (no result: BaF3 tox, APP transl inh, Ba/F3 V617F tox)
COc1ccc(-n2c(C)cc(C(=O)Cn3nnc4ccccc4c3=O)c2C)cc1	none
CC1(C)OC(=CC=Nc2ccc(Cl)cc2)OC1(C)C	aSyn UTR inh 102.9 (no result: APP transl inh)
CN(CCC1CCOCC1)C(=O)CC1C(=O)NCCN1Cc1ccccc1F (configuration not stated)	none (no result: BaF3 tox, APP transl inh, Ba/F3 V617F tox)
COc1cccc(/C=N/NC(=O)C(=O)Nc2ccccc2OC(F)(F)C(F)F)c1O	aSyn UTR inh 71
COc1ccccc1NC(=O)Nc1nc2ccc(S(N)(=O)=O)cc2s1	none (no result: BaF3 tox, APP transl inh, Ba/F3 V617F tox)
CNC(=O)c1sc2nc(-c3ccc(OC)cc3)cn2c1C	none
COc1ccc(Cl)cc1S(=O)(=O)N1CCC(C(=O)NCCC2=CCCCC2)CC1	none (no result: BaF3 tox, APP transl inh, Ba/F3 V617F tox)
COc1ccc(Br)cc1CN1CCSCC1	none (no result: BaF3 tox, APP transl inh, Ba/F3 V617F tox)
O=C(C[N+]1(CC#Cc2ccccc2)CCOCC1)c1ccccc1	none
O=C(Nc1ccc(Cl)cc1N1CCOCC1)C1CCCCC1	none (no result: BaF3 tox, APP transl inh, Ba/F3 V617F tox)
COc1cccc(NC(=O)CN2C(=O)NC(C)(c3ccc(C)cc3)C2=O)c1 (configuration not stated)	none (no result: BaF3 tox, APP transl inh, Ba/F3 V617F tox)
CN1/C(=C\C(=O)C[n+]2cccc(Br)c2)C(C)(C)c2ccccc21	BaF3 tox 67, Ba/F3 V617F tox 66
Cc1cc(/C=C2\Sc3ccccc3N2C)cc(C)[n+]1CC1CCCO1 (configuration not stated)	BaF3 tox 75.8, Ba/F3 V617F tox 99.9 (no result: aSyn UTR inh)
COc1ccc(C(=O)/C=C/Nc2ccc(S(N)(=O)=O)cc2)cc1OC	none (no result: APP transl inh)
O=C(N/N=C/C=C/c1ccccc1)c1n[nH]c2c1CCC2	APP transl inh 60.5, aSyn UTR inh 70.2
